Where “and” joins values, the source holds several entries; their conditions need not be identical. Identical values can stand only once. The campaign covered roughly 5,500 compounds. About 2,000 (36%) were called active. Inconclusive results (about 18%) are left out. Cut-off read from the data, not from the text of the source: active = normalized growth mostly below about 0.91 (no sharp cut-off); inconclusive = no clear call, values can overlap the other calls; inactive = mostly above about 0.92. The list shows a part of the results.
Assay: chemical genetic growth profiling, strain panel (AID 1159580);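 note: tested at 20 µM; growth read once vehicle control cultures reached saturation at 30 °C; 1 = growth at the plate median or of vehicle wells; lower values mean less growth of the strain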
Conditions: growth OD

Measured: normalized growth

O=[N+]([O-])/C=C/c1ccsc1
active: S. cerevisiae deletion strains, locus YAL013W, strain DEP1, stronger effect = lower value 0.0965 | S. cerevisiae deletion strains, locus YAR019C, strain CDC15, stronger effect = lower value 0.0973 | S. cerevisiae deletion strains, locus YBL105C, strain PKC1, stronger effect = lower value 0.088 | S. cerevisiae deletion strains, locus YBR135W, strain CKS1, stronger effect = lower value 0.0811 | S. cerevisiae deletion strains, locus YBR136W, strain MEC1, stronger effect = lower value 0.0958 | S. cerevisiae deletion strains, locus YBR160W, strain CDC28, stronger effect = lower value 0.0863 | S. cerevisiae deletion strains, locus YBR229C, strain ROT2, stronger effect = lower value 0.0538 | S. cerevisiae deletion strains, locus YCL061C, strain MRC1, stronger effect = lower value 0.0534 | S. cerevisiae deletion strains, locus YDL017W, strain CDC7, stronger effect = lower value 0.0862 | S. cerevisiae deletion strains, locus YDL028C, strain MPS1, stronger effect = lower value 0.108 | S. cerevisiae deletion strains, locus YDL101C, strain DUN1, stronger effect = lower value 0.0979 and 0.0659 | S. cerevisiae deletion strains, locus YDL108W, strain KIN28, stronger effect = lower value 0.1 | S. cerevisiae deletion strains, locus YDL132W, strain cdc53, stronger effect = lower value 0.0899 | S. cerevisiae deletion strains, locus YDL214C, strain PRR2, stronger effect = lower value 0.0917 | S. cerevisiae deletion strains, locus YDR052C, strain DBF4, stronger effect = lower value 0.0918 | S. cerevisiae deletion strains, locus YDR054C, strain cdc34, stronger effect = lower value 0.0966 | S. cerevisiae deletion strains, locus YDR150W, strain NUM1, stronger effect = lower value 0.319 | S. cerevisiae deletion strains, locus YDR226W, strain ADK1, stronger effect = lower value 0.377 | S. cerevisiae deletion strains, locus YDR477W, strain SNF1, stronger effect = lower value 0.0976 | S. cerevisiae deletion strains, locus YEL061C, strain CIN8, stronger effect = lower value 0.0749 | S. cerevisiae deletion strains, locus YER123W, strain YCK3, stronger effect = lower value 0.0988 | S. cerevisiae deletion strains, locus YER133W, strain GLC7, stronger effect = lower value 0.0944 | S. cerevisiae deletion strains, locus YFL009W, strain cdc4, stronger effect = lower value 0.09 | S. cerevisiae deletion strains, locus YFL029C, strain CAK1, stronger effect = lower value 0.0924 | S. cerevisiae deletion strains, locus YFR003C, strain YPI1, stronger effect = lower value 0.126 | S. cerevisiae deletion strains, locus YFR019W, strain FAB1, stronger effect = lower value 0.0932 | S. cerevisiae deletion strains, locus YFR028C, strain CDC14, stronger effect = lower value 0.0832 | S. cerevisiae deletion strains, locus YGR040W, strain KSS1, stronger effect = lower value 0.102 | S. cerevisiae deletion strains, locus YGR052W, strain FMP48, stronger effect = lower value 0.105 | S. cerevisiae deletion strains, locus YGR078C, strain PAC10, stronger effect = lower value 0.0512 | S. cerevisiae deletion strains, locus YGR092W, strain DBF2, stronger effect = lower value 0.101 | S. cerevisiae deletion strains, locus YHR030C, strain SLT2, stronger effect = lower value 0.086 and 0.114 | S. cerevisiae deletion strains, locus YHR079C, strain IRE1, stronger effect = lower value 0.115 | S. cerevisiae deletion strains, locus YHR082C, strain KSP1, stronger effect = lower value 0.122 | S. cerevisiae deletion strains, locus YHR087W, strain rtc3, stronger effect = lower value 0.0574 | S. cerevisiae deletion strains, locus YHR205W, strain SCH9, stronger effect = lower value 0.014 | S. cerevisiae deletion strains, locus YIL147C, strain SLN1, stronger effect = lower value 0.266 | S. cerevisiae deletion strains, locus YJL095W, strain BCK1, stronger effect = lower value 0.104 | S. cerevisiae deletion strains, locus YJL128C, strain PBS2, stronger effect = lower value 0.0942 | S. cerevisiae deletion strains, locus YJL157C, strain FAR1, stronger effect = lower value 0.0861 | S. cerevisiae deletion strains, locus YJL187C, strain SWE1, stronger effect = lower value 0.0512 | S. cerevisiae deletion strains, locus YJR016C, strain ILV3, stronger effect = lower value 0.0858 | S. cerevisiae deletion strains, locus YJR043C, strain POL32, stronger effect = lower value 0.0674 | S. cerevisiae deletion strains, locus YJR066W, strain TOR1 (second series), stronger effect = lower value 0.0922 | S. cerevisiae deletion strains, locus YJR066W, strain TOR1, stronger effect = lower value 0.121 | S. cerevisiae deletion strains, locus YJR075W, strain HOC1, stronger effect = lower value 0.072 | S. cerevisiae deletion strains, locus YKL048C, strain ELM1, stronger effect = lower value 0.109 | S. cerevisiae deletion strains, locus YKL067W, strain YNK1, stronger effect = lower value 0.0882 | S. cerevisiae deletion strains, locus YKL101W, strain HSL1, stronger effect = lower value 0.0953 | S. cerevisiae deletion strains, locus YKL190W, strain CNB1, stronger effect = lower value 0.0559 | S. cerevisiae deletion strains, locus YKL193C, strain SDS22, stronger effect = lower value 0.0818 | S. cerevisiae deletion strains, locus YKL203C, strain TOR2, stronger effect = lower value 0.102 | S. cerevisiae deletion strains, locus YLR039C, strain RIC1, stronger effect = lower value 0.0823 | S. cerevisiae deletion strains, locus YLR058C, strain SHM2 (second series), stronger effect = lower value 0.0499 | S. cerevisiae deletion strains, locus YLR085C, strain ARP6, stronger effect = lower value 0.0726 | S. cerevisiae deletion strains, locus YLR113W, strain HOG1, stronger effect = lower value 0.133 | S. cerevisiae deletion strains, locus YLR133W, strain CKI1, stronger effect = lower value 0.107 | S. cerevisiae deletion strains, locus YLR262C, strain YPT6, stronger effect = lower value 0.074 | S. cerevisiae deletion strains, locus YLR403W, strain SFP1, stronger effect = lower value 0.0115 | S. cerevisiae deletion strains, locus YML070W, strain DAK1, stronger effect = lower value 0.0892 | S. cerevisiae deletion strains, locus YML094W, strain GIM5, stronger effect = lower value 0.0766 | S. cerevisiae deletion strains, locus YMR001C, strain CDC5, stronger effect = lower value 0.0846 | S. cerevisiae deletion strains, locus YMR205C, strain PFK2 (second series), stronger effect = lower value 0.0874 | S. cerevisiae deletion strains, locus YMR219W, strain ESC1, stronger effect = lower value 0.0511 | S. cerevisiae deletion strains, locus YMR263W, strain SAP30, stronger effect = lower value 0.0973 | S. cerevisiae deletion strains, locus YMR277W, strain FCP1, stronger effect = lower value 0.0872 | S. cerevisiae deletion strains, locus YNL006W, strain LST8, stronger effect = lower value 0.0854 | S. cerevisiae deletion strains, locus YNL020C, strain ARK1, stronger effect = lower value 0.0962 | S. cerevisiae deletion strains, locus YNL153C, strain GIM3, stronger effect = lower value 0.0541 | S. cerevisiae deletion strains, locus YNL161W, strain CBK1, stronger effect = lower value 0.0827 | S. cerevisiae deletion strains, locus YNL183C, strain NPR1, stronger effect = lower value 0.113 | S. cerevisiae deletion strains, locus YNL207W, strain RIO2, stronger effect = lower value 0.0963 | S. cerevisiae deletion strains, locus YNL222W, strain SSU72, stronger effect = lower value 0.0831 | S. cerevisiae deletion strains, locus YNL298W, strain CLA4 (second series), stronger effect = lower value 0.0744 | S. cerevisiae deletion strains, locus YNL307C, strain MCK1 (second series), stronger effect = lower value 0.106 | S. cerevisiae deletion strains, locus YNL322C, strain KRE1, stronger effect = lower value 0.238 | S. cerevisiae deletion strains, locus YNR030W, strain Alg12, stronger effect = lower value 0.0788 | S. cerevisiae deletion strains, locus YOL078W, strain AVO1, stronger effect = lower value 0.0843 | S. cerevisiae deletion strains, locus YOL136C, strain PFK27, stronger effect = lower value 0.0965 | S. cerevisiae deletion strains, locus YOR061W, strain CKA2, stronger effect = lower value 0.0882 | S. cerevisiae deletion strains, locus YOR119C, strain RIO1, stronger effect = lower value 0.112 | S. cerevisiae deletion strains, locus YOR231W, strain MKK1, stronger effect = lower value 0.109 | S. cerevisiae deletion strains, locus YOR329C, strain SCD5, stronger effect = lower value 0.0876 | S. cerevisiae deletion strains, locus YPL031C, strain PHO85, stronger effect = lower value 0.0965 | S. cerevisiae deletion strains, locus YPL055C, strain LGE1, stronger effect = lower value 0.254 | S. cerevisiae deletion strains, locus YPL153C, strain RAD53, stronger effect = lower value 0.0949 | S. cerevisiae deletion strains, locus YPL204W, strain HRR25, stronger effect = lower value 0.0984 | S. cerevisiae deletion strains, locus YPL209C, strain IPL1, stronger effect = lower value 0.0842 | S. cerevisiae deletion strains, locus YPL241C, strain CIN2, stronger effect = lower value 0.106 | S. cerevisiae deletion strains, locus YPL256C, strain CLN2, stronger effect = lower value 0.133 | S. cerevisiae deletion strains, locus YPR025C, strain CCL1, stronger effect = lower value 0.0831 | S. cerevisiae deletion strains, locus YPR106W, strain ISR1, stronger effect = lower value 0.0863 | S. cerevisiae deletion strains, locus YPR111W, strain DBF20, stronger effect = lower value 0.0864 | S. cerevisiae deletion strains, locus YPR135W, strain CTF4, stronger effect = lower value 0.212 | S. cerevisiae deletion strains, strain NNK1, stronger effect = lower value 0.0961 | S. cerevisiae deletion strains, strain TSCII, stronger effect = lower value 0.0894 | S. cerevisiae strains, strain wild type, stronger effect = lower value 0.0538
